# Screening results from PubChem.
# A selection: hits, their analogues and other compounds. The true share with any hit is near 2.5%.
# UHRF1 binding – UHRF1 methylated DNA binding inhibitors, primary screen, counter-screen for MBD2 inhibitor project, biochemical, TR-FRET, human UHRF1, single concentration | UHRF1 binding to methylated oligo | inhibition, % at 4.4 µM | 370,000 tested, 0.75% active | E3 ubiquitin-protein ligase UHRF1 (Homo sapiens), Q96T88; in the data active means inhibition above about 21%;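 further: UHRF1 SRA domain binding a hemimethylated CpG hairpin DNA probe; 0% = median of test compound wells and 100% = reference inhibitor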
# MBD2 inh – inhibitors of MBD2 binding to methylated DNA, primary screen, biochemical, TR-FRET, DNA-binding domain, human. inhibition, % at 4.4 µM. Methyl-CpG-binding domain protein 2 (Homo sapiens), Q9UBB5. MBD2 binding to methylated oligonucleotide. 370,000 tested, 0.31% active; in the data active means inhibition above about 13%
# PRMT1 inh – PRMT1 methyltransferase inhibitors, primary screen, biochemical, fluorescence polarization | recombinant PRMT1, activity-based probe fluorescence polarization | 370,000 tested, 1.3% active | inhibition, % at 2.79 µM | Protein arginine N-methyltransferase 1 (Homo sapiens), Q99873;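 active means inhibition above about 21% made by adding two undisclosed values, limit read from the data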
# LEDGF integ inh – blockers of LEDGF/p75-dependent integrase strand transfer – biochemical, TR-FRET, high throughput, primary screen; 370,000 tested, 0.64% active; inhibition, % at 3.7 µM; TR-FRET IN-LEDGF/p75 DNA integration, Eu/Cy5;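 active means inhibition above the screen-wide mean plus 3 SD, cut at about 13% in these data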;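 further: signal is the Cy5 over europium emission ratio at 671 and 618 nm; 0% = plate median of compound wells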
# Numbers without * were called inactive.
SMILES,UHRF1 binding,MBD2 inh,PRMT1 inh,LEDGF integ inh
COC(=O)c1ccc2nc(C3CCCCC3)c(CC(C)(C)C)n2c1,21.3*,0.2,4.1,-4.1
CCOC(=O)C1=C(C)n2c(s/c(=C3\C(=O)Nc4ccccc43)c2=O)=NC1c1ccc(OC)cc1 (stereo not given),-6.4,-0.9,24.0*,-5.0
Cc1ccccc1NC(=O)C1c2cccc[n+]2CC(=O)N1Cc1ccc2c(c1)OCO2 (stereo not given),-2.5,-7.3,-0.7,2.1
Nc1nc2c(ncn2[C@@H]2O[C@H](CNC(=O)[C@H](N)C3CCCCC3)[C@@H](O)[C@H]2O)c(=O)[nH]1,-3.1,3.6,0.7,5.8
Cc1c(Cl)sn(-c2ccc(Cl)cc2)c1=O,1.4,-3.7,67.5*,1.4
Cc1ccc(Cc2c(-c3cccc(Br)c3)nc3ccc(Br)cn23)cc1,20.6,3.9,-0.6,7.0
CCOc1ccc2ccccc2c1CNCCc1ccc(S(N)(=O)=O)cc1,45.1*,-3.7,-0.4,3.9
CN1C=C/C(=C\c2cc[n+](C)c3ccccc23)c2ccccc21,27.2*,9.9,5.4,1.6
Cc1ccc(-c2nc3c4ccccc4ccn3c2Cc2ccccc2)cc1,21.2*,8.1,4.1,0.8
C=Cc1ccc(N=Cc2c(O)ccc3ccccc23)cc1,-3.0,-10.4,-0.6,7.7
O=C1OC(/C(=C\Nc2ccc(F)cc2F)[N+](=O)[O-])c2ccccc21 (stereo not given),3.4,-0.1,12.2,1.3
CN1CCN(S(=O)(=O)c2cccc(C(=O)N3CCN(c4ccccc4)CC3)c2)CC1,49.2*,4.3,1.6,-2.2
CCCn1c(N)c(N(CCOC)C(=O)/C=C/c2cccc(Cl)c2)c(=O)[nH]c1=O,-1.4,0.2,-1.2,-1.4
O=C(NCc1cc(Cl)cc(Cl)c1)c1ccc2nc(COCCO)[nH]c2c1,21.1*,1.1,3.0,0.0
Clc1ccc(C[n+]2csc3ccccc32)cc1,-9.8,2.4,63.0*,-1.5
Cc1ccc(NC(=O)CN(C)Cc2c(O)ccc3ccccc23)cc1,-2.0,-0.8,21.3*,-0.9
Cc1oc(-c2ccc(Cl)cc2)cc1C(=O)N1CCC1(C)C(=O)O (stereo not given),-0.1,2.1,23.4*,1.1
CCCOc1cccc(C(=O)NCCCNC(=O)c2ccccn2)c1,48.4*,-0.1,6.1,0.9
COc1ccc2cc3c(nc2c1)OCC3,20.8*,-3.1,5.9,2.7
CCN(C[C@H]1N[C@@](C)(C(=O)OC)[C@H]2C(=O)N(C)C(=O)[C@@H]12)S(=O)(=O)c1ccc(C(F)(F)F)cc1,21.6*,5.3,-0.4,8.0
COc1cc(/C=C(\C#N)C(=O)N2CCOCC2)ccc1OCc1ccccc1,3.4,5.2,2.4,-4.8
Cc1cc(C)c2c(c1)N[C@H](c1cccs1)[C@@H]1CCO[C@H]21,-1.8,0.9,-3.5,2.9
CC1Cc2cc(S(=O)(=O)NCc3ccccc3)ccc2N1C(=O)C1CCC1 (stereo not given),-2.9,-5.4,-2.8,4.0
CCOC(=O)CC(=O)CSc1nc(-c2cccnc2)cc(C)c1C#N,-2.6,-3.5,5.1,2.8
COc1ccc(S(=O)(=O)N2CC=C(c3ccccc3)CC2)cc1OC,-1.4,-4.1,1.1,-1.9
SMILES,UHRF1 binding,MBD2 inh,PRMT1 inh,LEDGF integ inh
O=C(CSc1ccc(Cl)cc1)N1CCN(c2ccc(Cl)cc2[N+](=O)[O-])CC1,21.9*,0.1,-0.7,-0.8
Cc1cc(=O)oc2cc(NC(=O)COc3cccc(C(F)(F)F)c3)ccc12,55.5*,7.1,0.3,4.3
Cc1cnn(-c2ccccc2)c1NC(=O)COCc1ccccc1,0.5,-3.2,-3.3,2.5
N=C1CCCC1C(=S)SCCC(N)=O (stereo not given),-2.4,-5.6,12.6,2.2
CCN(CC)CCNC(=O)CSc1c2c(nc3cc(Cl)ccc13)CCCC2,-2.9,0.9,14.0,-2.5
CN(C)CCP(=O)(c1ccccc1)c1ccccc1,-2.4,5.3,-3.0,2.3
CC1(Cc2cc(Cl)ccc2C(F)(F)F)C(=O)Nc2cc(-c3ccccc3Cl)ccc21 (stereo not given),-0.9,-1.5,-1.8,1.3
O=C1CCCC/C1=C/Nc1cccc(C(F)(F)F)c1,23.5*,7.1,0.4,1.6
CC(OC(=O)c1ccc(C#N)cc1)C(=O)Nc1ccc(Cl)cn1 (stereo not given),6.7,5.0,-0.2,-1.0
COc1ccc(CCNC(=O)CN(c2cccc([N+](=O)[O-])c2)S(C)(=O)=O)cc1,37.6*,-2.3,0.5,1.0
CCOC(=O)c1ccc(N2C(=O)CC(Sc3nc(C)cc(C)n3)C2=O)cc1 (stereo not given),-0.3,-1.0,4.8,3.0
CCOc1ccc(/C=N/Nc2nc(C)cs2)c(O)c1,-2.9,-2.4,21.4*,1.0
COc1ccc(CNC(=O)O[C@H]2CC[C@@]34CCCN3C(=O)CCC[C@H]4C2)cc1OC,1.4,-1.5,-2.2,1.2
CCOC(=O)Cn1cc(CN2CCS(=O)(=O)N(Cc3ccc(OC)cc3)C(C(=O)OC)C2)nn1 (stereo not given),13.9,11.3,3.8,-1.4
COC(=O)c1cc(Br)c(=O)n(-c2ccccn2)c1,37.2*,-5.6,-2.5,1.4
COC(=O)c1ccc(NCc2cc(O)ccc2O)cc1O,-5.9,1.6,23.1*,-0.4
COc1ccc(N(C(=O)c2ccccc2)S(=O)(=O)c2cccs2)cc1,-1.6,-3.6,-1.0,-2.1
CC(C)(C)Nc1nc(C(N)=O)nc(N2CCOCC2)n1,1.6,-0.9,-1.3,4.8
O=[n+]1c2c(n([O-])c3cc(F)ccc31)CCCC2,-3.4,0.8,9.3,2.0
N/C(=N\OC(=O)c1cc([N+](=O)[O-])ccc1Cl)c1ccccn1,45.6*,-6.2,0.1,-1.1
CCCCc1c(-c2ccccc2OC)ncn1CCc1cccc(F)c1,55.8*,2.2,2.5,1.7
Cc1cnc(NC(=O)C2CC=CCC2)s1 (stereo not given),-1.6,-4.6,2.3,0.5
COc1ccc(C)cc1NC(=O)C(Sc1nncn1C)c1ccccc1 (stereo not given),24.2*,2.2,-1.6,0.5
O=C(Nc1ccc(C(=O)N2CCCC2)cc1)C1CCC1,22.8*,5.1,-0.2,9.4
Cc1ccc(C(=O)NN2C(=O)CSC2=S)cc1,-5.0,-7.4,-2.2,1.7
Cn1c(SCC(=O)N/N=C/C=C/c2ccco2)nc2ccccc21,9.3,12.6,24.3*,13.2
O=C(Nc1nnc([C@H]2C[C@H](O)[C@@H](CO)O2)s1)Nc1cccc2c1CCCC2,1.5,-1.1,-0.1,0.4
